The source of these data is PubChem BioAssay AID687001 (Broad Institute, 2013).

Potency and affinity values are given separately. Values without a mark were called inactive.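 How the source made its calls: active means signal-lowering compounds whose fitted half-maximal concentration is at or below twice the top tested dose in every run; inconclusive means runs disagree, flat 30 to 70% inhibition, or poor curve fit; inactive means the rest.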

Sequence of Protein S100-A4 (Homo sapiens) (P26447 whole entry, looked up): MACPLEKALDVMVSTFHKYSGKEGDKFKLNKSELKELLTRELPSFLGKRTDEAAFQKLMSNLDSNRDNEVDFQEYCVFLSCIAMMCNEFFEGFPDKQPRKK

This assay has as its target Protein S100-A4 (Homo sapiens) (UniProt P26447). Description: S100A4-myosin IIA binding inhibitor potency, dose response, biochemical, fluorescence polarization, cherry-picked hits (AID 687001).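 Further: 0% = DMSO neutral control wells and -100% = TFP positive control wells.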 To be noted: FP, S100A4/TAMRA-myosin IIA peptide binding; series mostly up to 11 µM; activity change, negative = inhibition: at the top concentration. (In general: Fluorescence polarisation rises when a labelled molecule tumbles more slowly, as on binding a larger partner.)
As for `CCc1noc(C)c1C(=O)Nc1nc(-c2ccc(OC)cc2OC)cs1`, the “activity change, negative = inhibition” value was 15.2%.

On to `O=c1[nH][nH]c(=O)c2nc(Nc3ccccc3)ncc12`, for which the “activity change, negative = inhibition” value is -0.695%.

In the case of `CC(C)OCCCNC(=O)c1ccccc1NC(=O)C1=CSCCO1`, the “activity change, negative = inhibition” value is -5.74%.

For `NS(=O)(=O)c1ccc(NCc2cnc3ccccc3c2)cc1`, the “activity change, negative = inhibition” value is -3.85%.

`O=C(NCC[C@H]1CC[C@@H](NS(=O)(=O)c2ccccc2F)[C@H](CO)O1)c1ccc(F)cc1`: the “activity change, negative = inhibition” value was 7.18%.

For the molecule `O=C(NCc1ccccc1)c1cc(C2CCCCN2S(=O)(=O)c2ccccc2)on1` (centres undefined), the “activity change, negative = inhibition” value is -4.47%.

For `CN(C)C(=O)[C@H]1[C@H](CO)[C@H]2Cn3c(cccc3=O)[C@@H]1N2C(=O)c1ccccc1`, the “activity change, negative = inhibition” value is 1.74%.

Consider `COCC(=O)N1[C@H](CO)[C@@H](c2ccccc2)C12CN(C(=O)Cc1ccccn1)C2`, for which the “activity change, negative = inhibition” value is 8.22%.

Turning to `COC(=O)c1ccc2c(=O)n(CCCCCC(=O)NC3CCCCC3)c(=O)[nH]c2c1`, the “activity change, negative = inhibition” value was 2.1%.

With `CC(C)NC(=O)N(C)C[C@@H]1Oc2c(NC(=O)Nc3cccc4ccccc34)cccc2C(=O)N([C@H](C)CO)C[C@H]1C`, the “activity change, negative = inhibition” value is -3.24%.

For the molecule `NC(=O)c1nsc(C(=O)N(c2ccccc2F)C(C(=O)NCc2ccccc2)c2ccc(O)cc2)c1N` (centres undefined), the “activity change, negative = inhibition” value was 4.16%.

As to `O=C(C[C@H]1C=C[C@H](NC(=O)c2ccc(F)cc2)[C@H](CO)O1)NCc1ccncn1`, the “activity change, negative = inhibition” value was 0.371%.

As for `COC(=O)[C@@H]1[C@@H](CO)[C@@H]2Cn3c(cccc3=O)[C@@H]2N1CC1CCOCC1`, the “activity change, negative = inhibition” value was 0.65%.

For the molecule `O=C(CSc1ccc(Cl)cc1)NC1CC1`, the “activity change, negative = inhibition” value was -3.42%.

For the molecule `O=C1CN(C(=O)COc2c(F)c(F)cc(F)c2F)c2ccccc2N1`, the “activity change, negative = inhibition” value was 1.81%.

On to `CCN(CC(=O)Nc1ccccc1C(F)(F)F)C(=O)c1ccc(NC(=O)c2cccs2)cc1`, for which the “activity change, negative = inhibition” value is 0.852%.

With `C=CCSc1n[nH]c(-c2cccs2)n1`, the “activity change, negative = inhibition” value was -1.92%.

As to `O=C(Nc1nnc([C@H]2C[C@H](O)[C@@H](CO)O2)s1)c1cccc(Oc2ccccc2)c1`, the “activity change, negative = inhibition” value is 8.33%.

Regarding `COc1ccc(NC(=O)N(C)C[C@@H]2OCCCC[C@@H](C)Oc3ccc(NS(=O)(=O)c4ccc(Cl)cc4)cc3C(=O)N([C@H](C)CO)C[C@@H]2C)cc1`, the “activity change, negative = inhibition” value is 20%.

Turning to `Cc1ccc(C(=O)N/C(=C/c2ccc(C(C)C)cc2)C(=O)NCCCN2CCOCC2)cc1`, the “activity change, negative = inhibition” value was -3.71%.

Turning to `O=C1NC(Cc2ccc(Cl)cc2)COCc2cnnn2CCC1c1ccccc1` (centres undefined), the “activity change, negative = inhibition” value is 0.418%.

`O=C(NCCC1=CCCCC1)c1ccc(Cl)c(S(=O)(=O)N2CCCCC2)c1`: the “activity change, negative = inhibition” value was -0.676%.

Turning to `C=CCNC(=O)/C(C#N)=C/c1c(N(Cc2ccccc2)Cc2ccccc2)nc2ccccn2c1=O`, the “activity change, negative = inhibition” value was 5.76%.

As to `CN1C(=O)c2cc(NC(=O)c3ccccc3Cl)ccc2OC[C@@H]2O[C@@H](CC(=O)NCC(F)(F)F)CC[C@H]21`, the “activity change, negative = inhibition” value is 6.99%.

Consider `CCCC(=O)Nc1ccc2c(c1)C(=O)N(C)C[C@H](OC)[C@H](C)CN(Cc1ccccc1)[C@@H](C)CO2`, for which the “activity change, negative = inhibition” value was 2.23%.

Turning to `COC(=O)c1sccc1NC(=O)Nc1ccc(C)c(C)c1`, the “activity change, negative = inhibition” value is -1.95%.

Regarding `COc1ccccc1CNc1nc(C)c(C(C)=O)s1`, the “activity change, negative = inhibition” value was -3.39%.

Regarding `C[C@@H]1CCCCO[C@@H](CN(C)C(=O)CCC(F)(F)F)[C@@H](C)CN([C@@H](C)CO)C(=O)c2cc(NC(=O)c3ccccc3)ccc2O1`, the “activity change, negative = inhibition” value was 1.8%.

`CC=Cc1ccc2n(c1=O)C[C@@H]1N[C@H]2[C@H](C(=O)NC2CCCCC2)[C@H]1CO` (mixture of isomers): the “activity change, negative = inhibition” value is -2.91%.

For `CCCCSc1nnc(-c2ccccc2N)c(=O)[nH]1`, the “activity change, negative = inhibition” value was 3.48%.

Turning to `O=C(COC(=O)C12CC3CC(CC(Br)(C3)C1)C2)Nc1c(F)cccc1F`, the “activity change, negative = inhibition” value was -1.4%.

On to `CC(NC(=O)c1ccc(N2CCCC2)c([N+](=O)[O-])c1)c1ccc(S(N)(=O)=O)cc1` (centres undefined), for which the “activity change, negative = inhibition” value is -3.17%.

For the molecule `O=C(C[C@@H]1CC[C@@H]2[C@H](COC[C@H](O)CN2C(=O)c2cccnc2)O1)NCc1ccc(Cl)cc1`, the “activity change, negative = inhibition” value is 92.5% [at 5.6 µM].

Regarding `Fc1ccc(Nc2nc(N3CCOCC3)nc(N3CCOCC3)n2)cc1`, the “activity change, negative = inhibition” value is -2.81%.

Turning to `CN(C)CCCN(C(=O)c1ccc(S(=O)(=O)N2CCCCCC2)cc1)c1nc2cc3c(cc2s1)OCO3`, the “activity change, negative = inhibition” value was -0.688%.

On to `COc1cc(C(=O)NCCc2ncccc2C)ccc1OC1CCN(C(C)=O)CC1`, for which the “activity change, negative = inhibition” value is -2.25%.

Take `COC(=O)c1c(NC(=O)CN(C)CC(=O)Nc2ccc(C)cc2)sc2c1CCC(C)C2` (centres undefined): the “activity change, negative = inhibition” value was 2.13%.

As to `Cc1ccc(S(=O)(=O)N(C)C[C@@H]2Oc3c(NC(=O)C4CCCCC4)cccc3C(=O)N([C@H](C)CO)C[C@@H]2C)cc1`, the “activity change, negative = inhibition” value was 7.16%.

With `C[C@H]1CN([C@@H](C)CO)C(=O)Cc2cc(NC(=O)CCC(F)(F)F)ccc2O[C@@H]1CN(C)C`, the “activity change, negative = inhibition” value was 6.39%.
